Data on 47 compounds can be found in PubChem BioAssay AID425 (Sanford-Burnham Center for Chemical Genomics, 2006).

Molecules are shown by their SMILES. Values joined by “and” are separate entries in the source; they are usually repeats but may differ in a detail not shown here. Equal entries are not always repeated. Screen size: about 110,000 compounds; about 190 (0.17%) were called active. Cut-off read from the data, not from the text of the source: active = inhibition above about 50%; inactive = the rest. This excerpt belongs to a sample that is enriched for actives. Potency and affinity values are given separately. A structure can be active in one record and inactive in another.

This test deals with Dual specificity protein phosphatase 6 (Rattus norvegicus) (UniProt Q64346). Description: inhibition of rat DUSP6 enzyme activity – biochemical, in vitro, primary screen (AID 425).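 Note: plate controls were vehicle for no effect and reference inhibitor for full effect.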 The following applies: recombinant MKP-3 phosphatase activity, fluorescence; at 20 µM; stronger effect = higher value.
Chain of Dual specificity protein phosphatase 6 (Rattus norvegicus) (Q64346 whole entry, looked up): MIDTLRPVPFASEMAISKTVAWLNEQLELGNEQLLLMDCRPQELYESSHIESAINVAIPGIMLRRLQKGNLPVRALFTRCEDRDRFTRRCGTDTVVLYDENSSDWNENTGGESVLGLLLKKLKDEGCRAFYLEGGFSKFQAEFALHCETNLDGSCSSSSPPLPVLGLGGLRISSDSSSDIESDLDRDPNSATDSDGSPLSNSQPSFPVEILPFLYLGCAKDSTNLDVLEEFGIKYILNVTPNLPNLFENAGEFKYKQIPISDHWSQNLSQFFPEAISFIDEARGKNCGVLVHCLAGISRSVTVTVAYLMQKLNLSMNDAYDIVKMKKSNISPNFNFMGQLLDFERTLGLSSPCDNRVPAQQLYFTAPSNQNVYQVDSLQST
For orientation: inhibition means the relative decrease from the control value, in per cent. With `CCOC(=O)C1(C)NC(c2cc(OC)c(OC)c(OC)c2)C2C(=O)N(CC)C(=O)C21` (configuration not stated), the inhibition is 4.9% (inactive). Regarding `COc1ccc(N(Cc2cc3ccc(C)cc3[nH]c2=O)C(C)=O)cc1`, the inhibition was -3.9% (inactive). For the compound `O=C1/C(=C/c2ccccc2[N+](=O)[O-])SC(=S)N1c1cccc(Br)c1`, the inhibition is 4.2% (inactive). In the case of `COc1cccc(N2C(=O)/C(=C/c3ccccc3[N+](=O)[O-])SC2=S)c1`, the inhibition was 3% (inactive). For the compound `Cc1cccc(N=Cc2ccc([N+](=O)[O-])s2)c1`, the inhibition was 49.9% (inactive). In the case of `O=C(Cc1ccccc1)Nc1ccccc1C(=O)N1CCN(Cc2ccccc2)CC1`, the inhibition was 2.5% (inactive). The result for `Cc1ccc(S(=O)(=O)N=C2C=CC(=O)C=C2)c(C)c1` reads 7.6% (inactive); that for `O=C1N/C(=N\N=C\c2cccc([N+](=O)[O-])c2)SC1Cc1cccc(Cl)c1Cl` (configuration not stated), -3% (inactive). For `CC(=O)Nc1ccc(S(=O)(=O)/N=C2/NC(=O)CS2)cc1`, the inhibition was -0.8% (inactive). With `O=C(c1ccccc1)c1ccc(N=Cc2ccc([N+](=O)[O-])s2)cc1` the figure was 62.2% (active); with `Cc1cccc(-c2nnc(SCc3nc4ccccc4[nH]3)n2Cc2ccco2)c1`, -6.8% (inactive); with `Cn1cccc1Cc1nnc(SCC(=O)Nc2nc3ccccc3s2)n1CCc1ccccc1`, -4.6% (inactive). As for `COc1cccc(C(=O)NNC(N)=O)c1`, the inhibition was -2.5% (inactive). Take `O=C(O)C1C2C=CC(O2)C1C(=O)Nc1ccccc1C(F)(F)F` (configuration not stated): the inhibition is 4.5% (inactive). In the case of `O=C(O)c1cc(-c2ccc(C=C3C(=O)c4ccccc4C3=O)o2)ccc1O`, the inhibition was 47.2% (inactive). As for `CC(C)Cn1c(=S)[nH]c2sc3c(c2c1=O)CC(C)(C)OC3`, the inhibition is 3.9% (inactive). As to `CC(C)(C)c1ccc(OCC(=O)NC2CCS(=O)(=O)C2)cc1` (configuration not stated), the inhibition was 3% (inactive).

Turning to `CC1(C)CC(NC(=O)CCc2ccccc2)CC(C)(C)N1`, the inhibition is 3.8% (inactive) and -2.1% (inactive). For the compound `COc1cccc(-c2cc(C(=O)NC(C)c3ccccc3)c3ccccc3n2)c1` (configuration not stated), the inhibition is 2.7% (inactive).

As to `Clc1cccc(Nc2nc3c(s2)CCCC3)c1`, the inhibition was 0.9% (inactive).

For the compound `CCc1ccc(N2C(=O)/C(=C/c3ccc(I)o3)C(=O)NC2=S)cc1`, the inhibition was 104% (active). Regarding `CCN(CC)c1ccc(N=Cc2cccc(O)c2O)cc1`, the inhibition is 16.1% (inactive). Regarding `O=C1NC(=S)S/C1=C\c1ccccc1OS(=O)(=O)c1ccc([N+](=O)[O-])cc1`, the inhibition is 1.6% (inactive). The result for `Cc1c(NC(=O)COc2ccccc2[N+](=O)[O-])cccc1-c1nc2ncccc2o1` reads 59.4% (active); that for `Cc1ccc(C)n1-c1ccc(SCC(=O)O)cc1`, 106% (active). With `Nc1cc(S(=O)(=O)O)cc2cccc(S(=O)(=O)O)c12`, the inhibition was -2% (inactive). As to `Cc1cc(=O)n2[nH]c(C)c(-c3ccccc3)c2n1`, the inhibition was 72.9% (active) and -3.2% (inactive). In the case of `O=C(Nc1ccc(C(=O)N2CCOCC2)cc1)Nc1cccc2ccccc12`, the inhibition is 2% (inactive).

For `CC(=O)N1CCC(C(=O)Nc2ccccc2)(N(Cc2ccccc2)C(=O)c2cccnc2)CC1`, the inhibition was -4.2% (inactive).

For the compound `COc1ccc(/C=C2/SC(=O)N(CC(=O)Nc3ccc(F)c(Cl)c3)C2=O)cc1OC`, the inhibition is 1.4% (inactive). `CCOc1ccc2noc3c2c1C(=O)c1ccccc1-3`: the inhibition was 45.7% (inactive) and 44.7% (inactive). As for `COc1ccccc1-c1nc(C#N)c(N2CCC(Cc3ccccc3)CC2)o1`, the inhibition is 3.6% (inactive).

Consider `O=C1NC(=S)S/C1=C\c1ccc(-c2ccc(Cl)c(C(=O)O)c2)o1`, for which the inhibition is 10.9% (inactive). Consider `CC(C)c1ccc(N2C(=O)NC(=O)/C(=C/c3ccc(Br)o3)C2=O)cc1`, for which the inhibition is 58.6% (active). As for `O=C(CSc1nc(O)c(Cc2ccccc2)c(=O)n1-c1ccccc1)N1CCOCC1`, the inhibition was 3% (inactive). On to `CCOc1ncccc1C(=O)OCC(=O)NCCc1ccc(OC)cc1`, for which the inhibition is 1.6% (inactive). Turning to `Oc1ccccc1/C=N/Nc1cc(N2CCCCC2)nc(N2CCCCC2)n1`, the inhibition is -0.5% (inactive). Take `CSc1nc(N2CCN(CCO)CC2)c2sc3nc(-c4ccco4)c4c(c3c2n1)CCC4`: the inhibition was 0.5% (inactive). Regarding `Cc1ccccc1C(=O)Nc1cccc(C(=O)Nc2ccccc2Cl)c1`, the inhibition is 0.2% (inactive).

Take `O=C1C=C/C(=N\S(=O)(=O)c2ccc(F)cc2)c2ccccc21`: the inhibition was -2% (inactive). With `O=C(c1ccc(S(=O)(=O)NCC2CCCO2)cc1)N1CCc2ccccc21` (configuration not stated) the figure was 8.3% (inactive). On to `COc1ccc(C2SC(C)C(=O)N2c2ccc(C)cc2)cc1` (configuration not stated), for which the inhibition is -0.4% (inactive). For the compound `O=C1C(=O)c2ccccc2C(Cl)=C1Cl`, the inhibition was 23% (inactive). The result for `COc1ccc(Cn2c(C)ccc2C)cc1` reads 0.3% (inactive). The result for `CCOC(=O)N1CCC(N2C(=O)c3ccccc3C2=O)CC1` reads 1.8% (inactive); that for `COc1ccc(S(=O)(=O)N=C2C=CC(=NS(=O)(=O)c3ccc(OC)cc3)C=C2)cc1`, 1.8% (inactive); that for `CCOc1ccc(N2C(=O)/C(=C/c3ccc(OCc4cccc(C(=O)O)c4)cc3)C(=O)NC2=S)cc1`, -1.9% (inactive).
